Compound in this assay: Cc1ccc(-c2ccc3c(ccc4sc5c(c43)NC[C@@H](C)NC5=O)n2)cn1
The assay is described as follows: kinase activity remaining relative to vehicle control; higher = less inhibition. On the procedure:
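In vitro radiometric kinase profiling of the MK2 inhibitor PF-3644022 at 0.1, 1 and 10 µM against a panel of kinases (MRC International Centre for Kinase Profiling, Dundee). Read-out is % kinase activity remaining relative to the vehicle control, mean of n=2.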

Sequence of UniProt O60285 (O60285 whole entry, looked up): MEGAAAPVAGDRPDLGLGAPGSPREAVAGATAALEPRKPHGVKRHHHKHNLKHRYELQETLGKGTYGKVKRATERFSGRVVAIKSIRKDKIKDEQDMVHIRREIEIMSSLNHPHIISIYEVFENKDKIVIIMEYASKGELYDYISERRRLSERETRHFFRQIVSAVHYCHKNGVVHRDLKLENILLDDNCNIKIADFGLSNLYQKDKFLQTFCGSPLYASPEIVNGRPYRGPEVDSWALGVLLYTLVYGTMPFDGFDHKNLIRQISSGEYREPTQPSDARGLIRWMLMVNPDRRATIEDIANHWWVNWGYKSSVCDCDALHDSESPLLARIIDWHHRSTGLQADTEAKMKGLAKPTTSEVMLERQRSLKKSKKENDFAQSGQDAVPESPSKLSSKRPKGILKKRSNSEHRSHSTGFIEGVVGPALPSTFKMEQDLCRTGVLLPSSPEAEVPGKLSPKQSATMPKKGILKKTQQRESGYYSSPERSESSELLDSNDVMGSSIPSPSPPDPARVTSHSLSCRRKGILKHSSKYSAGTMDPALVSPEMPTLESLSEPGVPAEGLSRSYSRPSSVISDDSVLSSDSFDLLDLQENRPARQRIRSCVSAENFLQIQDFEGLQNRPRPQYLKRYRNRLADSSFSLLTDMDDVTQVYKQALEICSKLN
Sequence of UniProt Q9NZJ5 (Q9NZJ5 whole entry, looked up): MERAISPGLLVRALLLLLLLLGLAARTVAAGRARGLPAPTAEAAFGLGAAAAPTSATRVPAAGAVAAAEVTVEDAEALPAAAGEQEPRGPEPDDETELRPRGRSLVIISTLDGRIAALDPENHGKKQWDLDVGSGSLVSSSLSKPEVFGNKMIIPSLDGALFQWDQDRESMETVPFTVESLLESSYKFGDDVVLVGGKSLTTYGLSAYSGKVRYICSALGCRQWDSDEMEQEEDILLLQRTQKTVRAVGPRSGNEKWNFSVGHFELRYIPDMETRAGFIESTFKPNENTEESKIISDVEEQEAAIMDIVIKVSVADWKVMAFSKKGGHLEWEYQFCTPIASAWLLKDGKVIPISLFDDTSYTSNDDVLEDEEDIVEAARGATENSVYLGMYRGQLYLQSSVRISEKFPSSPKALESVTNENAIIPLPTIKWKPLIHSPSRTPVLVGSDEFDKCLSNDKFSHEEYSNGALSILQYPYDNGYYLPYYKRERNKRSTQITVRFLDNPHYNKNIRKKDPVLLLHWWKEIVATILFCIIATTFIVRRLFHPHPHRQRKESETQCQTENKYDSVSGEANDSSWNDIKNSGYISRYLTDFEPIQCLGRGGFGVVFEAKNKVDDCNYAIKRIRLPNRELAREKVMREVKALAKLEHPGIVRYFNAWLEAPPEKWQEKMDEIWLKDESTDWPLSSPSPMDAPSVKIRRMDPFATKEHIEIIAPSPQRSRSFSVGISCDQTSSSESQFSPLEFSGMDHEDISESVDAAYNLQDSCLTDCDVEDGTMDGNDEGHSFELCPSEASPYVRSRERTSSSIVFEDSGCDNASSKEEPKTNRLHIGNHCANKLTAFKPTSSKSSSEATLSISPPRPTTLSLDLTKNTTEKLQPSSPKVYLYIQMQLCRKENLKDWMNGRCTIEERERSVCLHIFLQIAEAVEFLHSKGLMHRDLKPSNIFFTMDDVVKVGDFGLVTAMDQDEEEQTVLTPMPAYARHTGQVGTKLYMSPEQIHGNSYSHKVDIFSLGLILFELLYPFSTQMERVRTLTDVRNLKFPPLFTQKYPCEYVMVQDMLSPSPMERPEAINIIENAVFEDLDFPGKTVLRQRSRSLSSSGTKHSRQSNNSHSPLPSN
Sequence of UniProt Q9P286 (Q9P286 whole entry, looked up): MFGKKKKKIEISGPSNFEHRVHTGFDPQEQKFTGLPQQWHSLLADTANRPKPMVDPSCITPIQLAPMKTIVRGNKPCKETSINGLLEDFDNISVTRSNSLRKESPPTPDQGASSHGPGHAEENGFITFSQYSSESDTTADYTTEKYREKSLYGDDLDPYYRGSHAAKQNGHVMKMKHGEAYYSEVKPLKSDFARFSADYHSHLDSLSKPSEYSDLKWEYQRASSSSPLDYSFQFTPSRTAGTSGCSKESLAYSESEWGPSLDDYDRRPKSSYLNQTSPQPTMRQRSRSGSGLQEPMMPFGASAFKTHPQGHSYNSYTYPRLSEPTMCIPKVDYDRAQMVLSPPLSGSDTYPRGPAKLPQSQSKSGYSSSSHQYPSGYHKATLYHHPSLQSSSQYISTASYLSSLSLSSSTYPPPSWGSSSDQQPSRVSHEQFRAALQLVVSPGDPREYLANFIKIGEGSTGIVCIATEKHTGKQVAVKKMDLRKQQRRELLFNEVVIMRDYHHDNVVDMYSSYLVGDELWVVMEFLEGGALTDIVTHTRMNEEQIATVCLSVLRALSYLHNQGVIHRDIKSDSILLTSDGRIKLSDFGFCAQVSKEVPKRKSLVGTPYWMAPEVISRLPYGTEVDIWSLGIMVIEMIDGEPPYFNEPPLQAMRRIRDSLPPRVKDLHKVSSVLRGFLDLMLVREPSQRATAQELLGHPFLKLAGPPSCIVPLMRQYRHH
Sequence of UniProt Q14012 (Q14012 whole entry, looked up): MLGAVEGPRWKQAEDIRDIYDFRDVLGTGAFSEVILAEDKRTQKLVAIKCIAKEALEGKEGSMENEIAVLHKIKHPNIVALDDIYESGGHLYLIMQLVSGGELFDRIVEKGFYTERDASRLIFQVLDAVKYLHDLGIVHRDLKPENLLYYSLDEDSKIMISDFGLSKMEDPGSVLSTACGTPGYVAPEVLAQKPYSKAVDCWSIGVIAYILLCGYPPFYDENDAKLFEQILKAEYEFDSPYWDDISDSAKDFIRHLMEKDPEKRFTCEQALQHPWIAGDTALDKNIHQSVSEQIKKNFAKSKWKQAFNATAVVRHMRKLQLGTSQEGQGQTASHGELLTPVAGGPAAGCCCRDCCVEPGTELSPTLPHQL
Sequence of UniProt Q13882 (Q13882 whole entry, looked up): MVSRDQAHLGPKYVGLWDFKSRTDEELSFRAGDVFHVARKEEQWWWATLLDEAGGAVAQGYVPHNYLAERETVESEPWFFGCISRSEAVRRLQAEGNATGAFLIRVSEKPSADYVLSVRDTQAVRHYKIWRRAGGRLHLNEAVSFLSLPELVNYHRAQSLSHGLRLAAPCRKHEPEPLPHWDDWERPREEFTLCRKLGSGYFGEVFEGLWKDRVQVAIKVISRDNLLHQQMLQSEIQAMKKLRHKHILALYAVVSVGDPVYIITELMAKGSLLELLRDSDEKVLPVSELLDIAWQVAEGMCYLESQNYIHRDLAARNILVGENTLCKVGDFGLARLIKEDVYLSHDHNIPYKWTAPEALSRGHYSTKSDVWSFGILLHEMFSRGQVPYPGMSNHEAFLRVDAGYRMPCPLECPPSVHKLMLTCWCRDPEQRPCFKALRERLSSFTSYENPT
Sequence of UniProt P50750 (P50750 whole entry, looked up): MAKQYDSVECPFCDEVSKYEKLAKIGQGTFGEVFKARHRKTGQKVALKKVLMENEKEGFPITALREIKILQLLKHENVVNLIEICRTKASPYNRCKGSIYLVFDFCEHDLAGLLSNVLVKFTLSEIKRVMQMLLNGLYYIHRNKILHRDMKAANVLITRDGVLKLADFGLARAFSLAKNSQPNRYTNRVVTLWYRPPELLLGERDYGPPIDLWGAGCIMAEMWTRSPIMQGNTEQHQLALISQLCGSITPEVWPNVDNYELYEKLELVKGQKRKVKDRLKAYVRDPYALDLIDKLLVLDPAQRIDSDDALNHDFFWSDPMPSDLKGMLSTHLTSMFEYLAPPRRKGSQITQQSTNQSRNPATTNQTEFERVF
Sequence of UniProt Q15569 (Q15569 whole entry, looked up): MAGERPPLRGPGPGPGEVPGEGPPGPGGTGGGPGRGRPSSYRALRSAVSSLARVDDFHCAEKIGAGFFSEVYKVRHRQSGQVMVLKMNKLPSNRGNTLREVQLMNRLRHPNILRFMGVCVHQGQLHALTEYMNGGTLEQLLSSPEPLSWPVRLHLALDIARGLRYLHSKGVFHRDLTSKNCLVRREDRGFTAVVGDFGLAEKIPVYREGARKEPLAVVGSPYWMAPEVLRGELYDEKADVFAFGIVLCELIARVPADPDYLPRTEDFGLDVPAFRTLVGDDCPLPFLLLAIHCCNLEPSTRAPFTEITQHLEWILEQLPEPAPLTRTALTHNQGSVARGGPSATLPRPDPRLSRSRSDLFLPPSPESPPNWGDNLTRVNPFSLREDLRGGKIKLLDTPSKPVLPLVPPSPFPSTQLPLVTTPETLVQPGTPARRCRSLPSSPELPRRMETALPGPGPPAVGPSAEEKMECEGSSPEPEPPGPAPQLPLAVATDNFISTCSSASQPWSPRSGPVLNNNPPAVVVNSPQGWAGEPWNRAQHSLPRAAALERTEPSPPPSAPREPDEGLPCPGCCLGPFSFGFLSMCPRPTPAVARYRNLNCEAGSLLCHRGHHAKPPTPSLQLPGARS
Sequence of UniProt Q9NWZ3 (Q9NWZ3 whole entry, looked up): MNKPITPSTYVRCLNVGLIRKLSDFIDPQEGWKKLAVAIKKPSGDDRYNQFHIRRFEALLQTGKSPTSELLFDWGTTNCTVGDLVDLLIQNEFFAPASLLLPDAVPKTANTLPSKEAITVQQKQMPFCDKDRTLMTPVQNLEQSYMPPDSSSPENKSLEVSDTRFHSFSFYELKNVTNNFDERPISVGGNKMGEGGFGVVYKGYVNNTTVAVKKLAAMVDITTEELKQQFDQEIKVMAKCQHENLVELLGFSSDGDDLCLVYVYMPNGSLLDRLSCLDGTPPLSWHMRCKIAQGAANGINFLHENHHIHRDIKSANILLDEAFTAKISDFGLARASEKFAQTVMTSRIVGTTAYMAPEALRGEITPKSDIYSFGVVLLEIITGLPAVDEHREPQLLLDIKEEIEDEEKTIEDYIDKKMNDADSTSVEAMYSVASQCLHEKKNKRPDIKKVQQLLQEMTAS

MPSK1 (UniProt O75716): the kinase activity remaining is, setting by setting: (inhibitor concentration 0.1 µM) 117%; (inhibitor concentration 1 µM) 118%; (inhibitor concentration 10 µM) 105%.

For MARK4 (UniProt Q96L34), the kinase activity remaining was determined as 107% (inhibitor concentration 0.1 µM), 87% (inhibitor concentration 1 µM) and 49% (inhibitor concentration 10 µM).

As for CAMK1 (UniProt Q14012), the kinase activity remaining runs as follows: (inhibitor concentration 0.1 µM) 96%; (inhibitor concentration 1 µM) 97%; (inhibitor concentration 10 µM) 68%.

EIF2AK3 (UniProt Q9NZJ5): the kinase activity remaining reads like this: (inhibitor concentration 0.1 µM) 114%; (inhibitor concentration 1 µM) 101%; (inhibitor concentration 10 µM) 73%.

As for PAK5 (UniProt Q9P286), the kinase activity remaining by setting is: (inhibitor concentration 0.1 µM) 108%; (inhibitor concentration 1 µM) 101%; (inhibitor concentration 10 µM) 101%.

Take NUAK1 (UniProt O60285): the kinase activity remaining was found to be 112% (inhibitor concentration 0.1 µM), 102% (inhibitor concentration 1 µM) and 58% (inhibitor concentration 10 µM).

As for CK2, the kinase activity remaining reads like this: (inhibitor concentration 0.1 µM) 100%; (inhibitor concentration 1 µM) 97%; (inhibitor concentration 10 µM) 93%.

In the case of ULK2 (UniProt Q8IYT8), the kinase activity remaining (inhibitor concentration 0.1 µM) worked out at 109%, the kinase activity remaining (inhibitor concentration 1 µM) came out at 121% and the kinase activity remaining (inhibitor concentration 10 µM) was 54%.

As for IRAK4 (UniProt Q9NWZ3), the kinase activity remaining runs as follows: (inhibitor concentration 0.1 µM) 94%; (inhibitor concentration 1 µM) 62%; (inhibitor concentration 10 µM) 24%.

In the case of CDK9-Cyclin T1 (UniProt P50750), the kinase activity remaining is, setting by setting: (inhibitor concentration 0.1 µM) 109%; (inhibitor concentration 1 µM) 96%; (inhibitor concentration 10 µM) 51%.

For BRK (UniProt Q13882), the kinase activity remaining is 121% (inhibitor concentration 0.1 µM), 94% (inhibitor concentration 1 µM) and 92% (inhibitor concentration 10 µM).

For TTBK1 (UniProt Q5TCY1), the kinase activity remaining is 103% (inhibitor concentration 0.1 µM), 104% (inhibitor concentration 1 µM) and 96% (inhibitor concentration 10 µM).

As for TESK1 (UniProt Q15569), the kinase activity remaining is, setting by setting: (inhibitor concentration 0.1 µM) 112%; (inhibitor concentration 1 µM) 111%; (inhibitor concentration 10 µM) 101%.

On to p38 beta MAPK, for which the kinase activity remaining by setting is: (inhibitor concentration 0.1 µM) 118%; (inhibitor concentration 1 µM) 126%; (inhibitor concentration 10 µM) 117%.

On to EPH-B1, for which the kinase activity remaining runs as follows: (inhibitor concentration 0.1 µM) 113%; (inhibitor concentration 1 µM) 106%; (inhibitor concentration 10 µM) 106%.

For the target CLK2 (UniProt P49760), the kinase activity remaining worked out at 86% (inhibitor concentration 0.1 µM), 43% (inhibitor concentration 1 µM) and 9% (inhibitor concentration 10 µM).

In the case of PHK, the kinase activity remaining was 110% (inhibitor concentration 0.1 µM), 91% (inhibitor concentration 1 µM) and 86% (inhibitor concentration 10 µM).

Consider MSK1 (UniProt O75582), for which the kinase activity remaining turned out to be 120% (inhibitor concentration 0.1 µM), 105% (inhibitor concentration 1 µM) and 99% (inhibitor concentration 10 µM).

With IKK epsilon, the kinase activity remaining is, setting by setting: (inhibitor concentration 0.1 µM) 98%; (inhibitor concentration 1 µM) 95%; (inhibitor concentration 10 µM) 44%.

Consider S6K1, for which the kinase activity remaining is, setting by setting: (inhibitor concentration 0.1 µM) 99%; (inhibitor concentration 1 µM) 95%; (inhibitor concentration 10 µM) 80%.

For SGK1 (UniProt O00141), the kinase activity remaining (inhibitor concentration 0.1 µM) came to 116%, the kinase activity remaining (inhibitor concentration 1 µM) was found to be 112% and the kinase activity remaining (inhibitor concentration 10 µM) is 112%.

As for PAK2 (UniProt Q13177), the kinase activity remaining (inhibitor concentration 0.1 µM) was determined as 102%, the kinase activity remaining (inhibitor concentration 1 µM) was 103% and the kinase activity remaining (inhibitor concentration 10 µM) turned out to be 93%.

Source of the values: the supplement of paper PMC6378613.
